Pf growth 48h = inhibits P. falciparum growth in the first generation, 48 h; P. falciparum luciferase growth in erythrocytes, 48 h; Potency, µM (titrated, usually from 28.7 µM), for the others: at the highest dose activity change, negative = inhibition, actives largely listed as inhibitors; 310,000 tested, 5.9% active; also: potency is read from the fitted curve at half-maximal effect; % is scaled to controls: 0 for no effect and ±100 for the full control effect
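Growth was read as firefly luciferase luminescence after a 48 h, 37 C, 5% CO2 exposure of compounds to reporter-bearing P. falciparum cultures (0.1% parasitemia, 2% hematocrit final) in Albumax-supplemented RPMI 1640.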
Pf growth 96h = P. falciparum growth inhibition at 96 hour, primary screen for plastid delayed-death inhibitors. Potency, µM (titrated, usually from 28.7 µM), inactives show top-dose activity change, negative = inhibition, most hits filed as inhibitors. P. falciparum luciferase reporter growth, 96 h. AID 504834. 320,000 tested, 6.9% active; also: potency is read from the fitted curve at half-maximal effect; % is scaled to controls: 0 for no effect and ±100 for the full control effect
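Erythrocytes infected with luciferase-expressing P. falciparum were dispensed at 2% hematocrit and 0.05% parasitemia (final), then incubated with compounds 96 hours at 37 C in 5% CO2. Luminescence after detection reagent addition reported growth.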
NS1 function inh = inhibitors of influenza NS1 protein function | Potency, µM (top dose mostly 46.1 µM), for the others: at the top dose activity, positive = more growth | 270,000 tested, 0.4% active; calls by dose curve; also: potency is read from the fitted curve at half-maximal effect; actives are rising curves; nearly all actives have a fitted effect of over 50% in size
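Read-out: OD600 growth recovery of NS1-expressing budding yeast. Cells grown overnight at 30C in -URA glucose medium, washed, resuspended and diluted 1:100 in 2% galactose assay medium, pH 6.0. Same strain lacking NS1 served as positive control.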
Sm TGR block = S. mansoni TGR enzyme inhibition | Q962Y6 | purified TGR, DTNB reduction, TNB absorbance 405 nm | Potency, µM (top dose mostly 114 µM), for the others: at the highest dose activity change, negative = inhibition, actives largely listed as inhibitors | 360,000 tested, 3% active | AID 485364; also: potency is read from the fitted curve at half-maximal effect; % is scaled to controls: 0 for no effect and ±100 for the full control effect; nearly all actives have a fitted effect of over 60% in size
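First, TGR (20 nM dispensed) and NADPH were mixed with compound. Second, a 15 min room-temperature incubation followed. Third, further NADPH and then DTNB were added to start the reaction. Finally, TNB absorbance was monitored kinetically.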
CHX counter = counter-screen for Shiga toxin inhibitors: cycloheximide protein synthesis inhibition; cell reporter, cycloheximide protein synthesis inhibition counterscreen; max response, %; 300,000 tested, 12% active; in the data active = max response mostly above about 13%, no sharp cut-off; inactive = mostly below about 14%; also: read at 38.3 µM for the half of the compounds with a filed dose; 0% is about no effect
Shiga inhibitor = blocks Shiga toxin action in Vero cells; AID 2315; inhibition, % at 38.7 µM; 290,000 tested, 9.2% active; Vero cells, Shiga toxin protein synthesis inhibition reporter; in the data active = inhibition mostly above about 28%, no sharp cut-off; inactive = mostly below about 43%; also: 0% is about no effect
* marks the source's active call; other numbers are inactive results; [ ] = remark or other dose. Most compounds without a hit are left out; they make up all but 21% or so of the library. Unless noted, calls follow the shape of the dose curve; as a rule, active = well fitted curve in the direction sought with a large enough effect; inconclusive = small, poorly fitted or top-dose-only effect, or another doubt; inactive = no such curve, though single readings can be large; an effect the other way counts as inactive or inconclusive.

Results for Nc1ncnc2nn([C@H]3O[C@@H](CO)[C@@H](O)[C@H]3O)nc12 ?
NS1 function inh: -1%

What do the screens show for `CCOc1ccc(CCNC(=O)CCNC(=O)c2ccccc2Cl)cc1OCC`?
Pf growth 48h: 12µM*; Pf growth 96h: inconclusive; NS1 function inh: 11%; Sm TGR block: 7%; CHX counter: 4; Shiga inhibitor: -28

What do the screens show for `S=c1[nH]nc(-c2ccc(Cl)cc2Cl)n1-c1ccc2c(c1)OCCO2`?
Pf growth 48h: 42%; Pf growth 96h: 14%; NS1 function inh: 15%; Sm TGR block: 2%; CHX counter: 21*; Shiga inhibitor: 46*

How did COc1ccc(NC(=O)c2cnc(Nc3ccc(C)c(Cl)c3)c3ccccc23)c(OC)c1 do in these assays?
Sm TGR block: 12%

Results for O=C(NC1=NCCS1)c1ccc(Cl)c(Cl)c1 ?
Pf growth 48h: 182%; Pf growth 96h: 0%; NS1 function inh: 2%; Sm TGR block: 0%; CHX counter: 48*; Shiga inhibitor: 68*

How did CCCn1c(=O)c(C(=O)NCCc2ccc(OC)cc2)c(O)c2ccccc21 do in these assays?
Pf growth 48h: 2%; Pf growth 96h: inconclusive; NS1 function inh: 4%; Sm TGR block: 15%; CHX counter: -1; Shiga inhibitor: -3

How did O=C(COc1ccc(Br)cc1)NNC(=O)c1ccc(-n2cncn2)c([N+](=O)[O-])c1 do in these assays?
Pf growth 48h: -1%; Pf growth 96h: -9%; Sm TGR block: -5%

What do the screens show for `CCCSc1nnc2[nH]c(=O)cc(C)n12`?
Sm TGR block: -1%

Results for COc1ccc(-c2nc(C3CCCCC3)no2)cc1OC ?
Pf growth 48h: 93%; Pf growth 96h: -20%; NS1 function inh: -53%; Sm TGR block: 10%; CHX counter: 53*; Shiga inhibitor: 163*

How did CCOC(=O)C(=Cc1ccc(Br)cc1)C(=O)OCC do in these assays?
Pf growth 48h: inconclusive; Pf growth 96h: inconclusive; NS1 function inh: -114%; Sm TGR block: 3.5µM*; CHX counter: -10; Shiga inhibitor: -18

What do the screens show for `Cc1cc(CNC(=O)C(C)Cc2ccccc2)nn1C` (centres undefined)?
Pf growth 48h: 25%; Pf growth 96h: 0%; NS1 function inh: -8%; Sm TGR block: 3%; CHX counter: 1; Shiga inhibitor: 16

How did CCCNC(=O)c1nc2ncc(Br)cn2n1 do in these assays?
Pf growth 48h: 26%; Pf growth 96h: 13µM*; NS1 function inh: -3%; Sm TGR block: 0%; CHX counter: -7; Shiga inhibitor: -13

Results for C=CCn1c(SCC(=O)NC(=O)c2cccc([N+](=O)[O-])c2)nnc1-c1ccccc1F ?
Pf growth 48h: 11%; Pf growth 96h: 20%; NS1 function inh: -4%; Sm TGR block: 2%; CHX counter: -2; Shiga inhibitor: 2

Results for CC(C)(C)OC(=O)N/N=C\c1ccc(OC(=O)c2ccco2)cc1 ?
Pf growth 48h: 257%; Pf growth 96h: -13%; Sm TGR block: 14%; CHX counter: 38*; Shiga inhibitor: 79*

Results for CCc1ccc2nc(SCC(=O)N3CC(=O)Nc4ccccc43)c(C#N)cc2c1 ?
Pf growth 48h: -7%; Pf growth 96h: 12µM*; NS1 function inh: 10%; Sm TGR block: -15%; CHX counter: -2; Shiga inhibitor: 15

How did Cc1ccc(-n2c(SCc3ccc(C#N)cc3)nnc2-c2ccccn2)cc1 do in these assays?
Pf growth 48h: inconclusive; Pf growth 96h: 10µM*; NS1 function inh: -55%; Sm TGR block: -7%; CHX counter: -3; Shiga inhibitor: 31

What do the screens show for `CCOc1ccc(S(=O)(=O)N2CCC(C(=O)NC3CCCC3)CC2)cc1`?
Pf growth 48h: inconclusive; Pf growth 96h: 0%; NS1 function inh: 3%; Sm TGR block: -4%; CHX counter: -3; Shiga inhibitor: -8

What do the screens show for `COc1ccc(C(=O)Nc2ccc(NC(C)=O)cc2)cc1S(=O)(=O)N(C)Cc1ccccc1`?
Pf growth 48h: inconclusive; Pf growth 96h: 4.7µM*; Sm TGR block: 7%

What do the screens show for `COc1ccc(OC)c(NC(=O)Nc2cnccn2)c1`?
Pf growth 48h: 56%; Pf growth 96h: inconclusive; NS1 function inh: -12%; Sm TGR block: -1%; CHX counter: 16*; Shiga inhibitor: 46

What do the screens show for `Cc1nnc(NC(=O)CSc2nc3c([nH]c4ccccc43)c(=O)n2-c2ccc(Cl)cc2)s1`?
Sm TGR block: 0%

Results for Cc1ccccc1-c1ccc(/C=C2/SC(N3CCOCC3)=NC2=O)o1 ?
Pf growth 48h: 10µM*; Pf growth 96h: inconclusive; NS1 function inh: 2%; Sm TGR block: inconclusive; CHX counter: -2; Shiga inhibitor: 13

How did Cc1cccc(Cn2c(Sc3nc(C)cs3)nc3c2c(=O)[nH]c(=O)n3C)c1 do in these assays?
Pf growth 48h: -21%; Pf growth 96h: 1.7µM*; NS1 function inh: inconclusive; Sm TGR block: 9%; CHX counter: -3; Shiga inhibitor: -4

How did COc1cc(/C=C/c2ccc3cccc([N+](=O)[O-])c3n2)ccc1OCC(=O)O do in these assays?
Pf growth 48h: 8%[5.75 µM]; Pf growth 96h: 41%[5.75 µM]; Sm TGR block: 1%; CHX counter: -6; Shiga inhibitor: -7

What do the screens show for `CC(C)n1cc(/C=N/Nc2ccc(C(=O)O)cc2)c2ccccc21`?
Pf growth 48h: 34%; Pf growth 96h: 260%; NS1 function inh: -13%; Sm TGR block: -19%; CHX counter: 58*; Shiga inhibitor: 54*

Results for O=C(/C=C/c1cccc2ccccc12)c1ccncc1 ?
Pf growth 48h: 13%; Pf growth 96h: inconclusive; NS1 function inh: -34%; Sm TGR block: -31%; CHX counter: 2; Shiga inhibitor: -7

What do the screens show for `CN(C)c1ccc(NC(=O)c2ccc([N+](=O)[O-])cc2Cl)cc1`?
Pf growth 48h: 160%; Pf growth 96h: 177%; NS1 function inh: 19%; Sm TGR block: 0%; CHX counter: 46*; Shiga inhibitor: 75*

Bioassay records deposited in PubChem BioAssay by National Center for Advancing Translational Sciences (NCATS).
